# From PubChem BioAssay (Tox21)
# Results filed as inconclusive are left out. Where a call stands in place of a potency, no number is given. Values without a mark were called inactive. Activity calls are given as the source filed them. Unless noted, calls come from the whole dose curve; as a rule, active = well fitted curve in the direction sought with a large enough effect in the repeat runs; inconclusive = weak or mixed curves; inactive = no such curve, though single readings can be large; an effect the other way counts as inactive or inconclusive.
# Experiments:
# [1] = qHTS assay to identify aromatase inhibitors - cell viability counter screen (AID 743084);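 note: cells stimulated with testosterone during compound exposure; nearly all actives have a fitted effect of over 55% in size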
# [2] = target: Aryl hydrocarbon receptor (Homo sapiens) (UniProt P35869); assay: qHTS assay to identify small molecule that activate the aryl hydrocarbon receptor (AhR) signaling pathway (AID 743085);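 note: HG2L7.5c1 human HepG2 liver cells with stably integrated DRE-driven firefly reporter; series mostly up to about 70 µM; nearly all actives have a fitted effect of over 15% in size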
# Summary of the method: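 A multiplexed format paired cell viability (CellTiter-Fluor fluorescence) with AhR-dependent luciferase output (ONE-Glo luminescence) in the same wells of HepG2 DRE-luc cells after 24 h compound exposure at 37C.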
# [3] = qHTS assay to identify small molecule that activate the aryl hydrocarbon receptor (AhR) signaling pathway - cell viability counter screen (AID 743086);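 note: HepG2 liver cells carrying the AhR DRE luciferase reporter; series mostly up to about 70 µM; nearly all actives have a fitted effect of over 45% in size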
# Summary of the method: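 Cytotoxicity counter screen: CellTiter-Fluor signal (30 min, 37 C) in 4000 HepG2 cells/well carrying the DRE-luciferase reporter, following 24 h compound exposure at 37 C.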
# [4] = target: Peroxisome proliferator-activated receptor gamma (Homo sapiens) (UniProt P37231); assay: qHTS assay to identify small molecule agonists of the peroxisome proliferator-activated receptor gamma (PPARg) signaling pathway (AID 743094; active = well fitted activation curve with a large enough effect in the signal ratio in the repeat runs, not every such curve was filed as active; the % refers to the signal ratio)
# Summary of the method: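 Reporter activation was scored by fluorescence of cleaved LiveBLAzer B/G substrate (1 h, room temperature) in PPARg-bla HEK293H cells previously treated 17 h at 37C with DMSO-dissolved compounds.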
# [5] = target: Peroxisome proliferator-activated receptor gamma (Homo sapiens) (UniProt P37231); assay: qHTS assay to identify small molecule antagonists of the peroxisome proliferator-activated receptor gamma (PPARg) signaling pathway (AID 743191; calls by dose curve; note: series mostly up to about 63 µM; nearly all actives have a fitted effect of over 30% in size)
# Summary of the method: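 Beta-lactamase reporter under UAS control in HEK293H PPARg-bla cells; compound treatment 17 h at 37C. Read-out: fluorescence intensity after 1 h room-temperature incubation with LiveBLAzer B/G FRET substrate.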
# [6] = qHTS assay to identify small molecule antagonists of the peroxisome proliferator-activated receptor gamma (PPARg) signaling pathway - cell viability counter screen (AID 743194); note: nearly all actives have a fitted effect of over 55% in size
# Summary of the method: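 Viability was measured as CellTiter-Glo luminescence in GeneBLAzer PPARg UAS-bla HEK293H cells. These cells had been exposed 17 h at 37 C to compounds together with rosiglitazone at 50 nM final, with the beta-lactamase readout taken in the same wells.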
# [7] = qHTS assay for small molecule agonists of the antioxidant response element (ARE) signaling pathway (AID 743202; active = well fitted activation curve with a large enough effect in the signal ratio in the repeat runs, not every such curve was filed as active; the % refers to the signal ratio)
# Summary of the method: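 Beta-lactamase reporter activity, read as fluorescence intensity, reflects ARE/Nrf2 pathway induction in HepG2 cells after 16 h compound exposure at 37 C; substrate loading was 2 h at room temperature.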
# [8] = qHTS assay for small molecule agonists of the antioxidant response element (ARE) signaling pathway - cell viability counter screen (AID 743203; calls by dose curve; note: nearly all actives have a fitted effect of over 55% in size)
# Summary of the method: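 Viability counter screen: stably transfected ARE-bla HepG2 line, 16 hrs compound exposure at 37C/5% CO2, ATP-based CellTiter-Glo luminescence measured in the reporter wells.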
# [9] = qHTS assay for small molecule activators of the heat shock response signaling pathway - cell viability counter screen (AID 743209); note: nearly all actives have a fitted effect of over 50% in size
# Summary of the method: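 Viability of HSE-bla HeLa cells is measured with CellTiter-Glo in the wells already used for the reporter read. Compound exposure lasts 5 h at 37 C, and luminescence is read after 30 min at room temperature.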
# [10] = qHTS assay for small molecule activators of the heat shock response signaling pathway (AID 743210; active = well fitted activation curve with a large enough effect in the signal ratio in the repeat runs, with a control signal flat, not every such curve was filed as active; the % refers to the signal ratio;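 note: HeLa cells with beta-lactamase reporter driven by heat shock elements; series mostly up to about 63 µM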)
# Summary of the method: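 Fluorescence from a cleaved B/G FRET substrate (2.5 h, room temp) reports HSE-driven beta-lactamase in HeLa cells treated 5 h at 37 C with DMSO-dissolved compounds.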
# [11] = qHTS assay to identify small molecule agonists of the peroxisome proliferator-activated receptor delta (PPARd) signaling pathway - cell viability counter screen (AID 743211); note: nearly all actives have a fitted effect of over 55% in size
# Summary of the method: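 Tox21 library compounds, delivered in DMSO, were incubated 17 h with PPARd-bla HEK293H cells; cytotoxicity was taken from CellTiter-Glo luminescence read 30 min after reagent addition.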
# [12] = target: Peroxisome proliferator-activated receptor delta (Homo sapiens) (UniProt Q03181); assay: qHTS assay to identify small molecule agonists of the peroxisome proliferator-activated receptor delta (PPARd) signaling pathway (AID 743212; calls by dose curve;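 note: HEK293H cells with PPARd UAS beta-lactamase reporter GeneBLAzer system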)
# Summary of the method: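 Steps: seed PPARd-bla HEK293H cells; incubate 5 h, 37 C, 5% CO2; add compounds in DMSO; incubate, 37 C; add LiveBLAzer B/G FRET substrate; hold 2 h at room temperature; measure fluorescence.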
# [13] = qHTS assay to identify small molecule antagonists of the peroxisome proliferator-activated receptor delta (PPARd) signaling pathway - cell viability counter screen (AID 743213); note: nearly all actives have a fitted effect of over 50% in size; note: potency is the fitted concentration of half-maximal effect
# Summary of the method: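 In this counter screen, HEK293H cells carrying a UAS-beta-lactamase reporter are co-treated with test compounds and 300 nM L165041 (final) for 17 h at 37 C; cell viability is quantified by CellTiter-Glo luminescence.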
# [14] = target: Bile acid receptor (Homo sapiens) (UniProt Q96RI1); assay: qHTS assay to identify small molecule antagonists of the farnesoid-X-receptor (FXR) signaling pathway (AID 743217; active = well fitted inhibition curve with a large enough effect in the signal ratio in the repeat runs, not every such curve was filed as active; the % refers to the signal ratio)
# Summary of the method: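 Screen of the Tox21 10K library in quantitative HTS format using FXR-UAS-bla HEK 293T reporter cells. Agonist chenodeoxycholic acid, 50 uM final, added with compounds; 16 h incubation at 37 °C; beta-lactamase FRET fluorescence measured.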
# [15] = qHTS assay to identify small molecule agonists of the farnesoid-X-receptor (FXR) signaling pathway - cell viability counter screen (AID 743218); note: nearly all actives have a fitted effect of over 45% in size
# Summary of the method: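 Viability of FXR-bla HEK 293T cells is measured by ATP-based CellTiter-Glo luminescence following 16 h compound treatment at 37 C and a prior 2 h room-temperature beta-lactamase substrate step.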
# [16] = target: Bile acid receptor (Homo sapiens) (UniProt Q96RI1); assay: qHTS assay to identify small molecule agonists of the farnesoid-X-receptor (FXR) signaling pathway (AID 743220; active = well fitted activation curve with a large enough effect in the signal ratio in the repeat runs, not every such curve was filed as active; the % refers to the signal ratio)
# Summary of the method: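 FXR-UAS-bla HEK 293T cells carrying a UAS-driven beta-lactamase reporter were plated for 5 h at 37C/5% CO2, then exposed to DMSO-dissolved Tox21 10K compounds for 16 h at 37C. A LiveBLAzer B/G FRET substrate was loaded for 2 h at room temperature before fluorescence reading.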
# [17] = qHTS assay to identify small molecule antagonists of the farnesoid-X-receptor (FXR) signaling pathway - cell viability counter screen (AID 743221; active = well fitted cell-killing curve with a large enough effect in the repeat runs, not every such curve was filed as active; note: nearly all actives have a fitted effect of over 50% in size)
# Summary of the method: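 Cytotoxicity is taken from ATP luminescence (CellTiter-Glo, 30 min, room temperature) in FXR-bla HEK 293T cells previously incubated 16 h at 37 C with compound and chenodeoxycholic acid at 50 uM final.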
# [18] = target: Vitamin D3 receptor (Homo sapiens) (UniProt P11473); assay: qHTS assay to identify small molecule agonists of the vitamin D receptor (VDR) signaling pathway (AID 743222; calls by dose curve)
# Summary of the method: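 Fluorescence from cleaved LiveBLAzer B/G FRET substrate served as readout. VDR-bla cells had been treated 16 h at 37C with test compounds in DMSO, following a 4 h settling period, and substrate was loaded for 2 h at RT.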
# [19] = target: Vitamin D3 receptor (Homo sapiens) (UniProt P11473); assay: qHTS assay to identify small molecule antagonists of the vitamin D receptor (VDR) signaling pathway (AID 743223; active = well fitted inhibition curve with a large enough effect in the signal ratio in the repeat runs, not every such curve was filed as active; the % refers to the signal ratio)
# Summary of the method: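 Quantitative HTS in VDR-bla reporter cells stimulated with 1alpha,25-dihydroxyvitamin D3, 3 nM final. Compound exposure 16 h, 37C, 5% CO2. Read-out: beta-lactamase FRET substrate fluorescence, 2 h RT.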
# [20] = target: Peroxisome proliferator-activated receptor delta (Homo sapiens) (UniProt Q03181); assay: qHTS assay to identify small molecule antagonists of the peroxisome proliferator-activated receptor delta (PPARd) signaling pathway (AID 743215; active = well fitted inhibition curve with a large enough effect in the signal ratio in the repeat runs, not every such curve was filed as active; the % refers to the signal ratio;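 note: cells stimulated with agonist L165041 at 300 nM final during compound exposure; series mostly up to about 62 µM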)
# Summary of the method: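 Plated HEK293H PPARd-bla cells rested 5 h at 37 C and 5% CO2. Compound, then agonist L165041 at 300 nM final, was added; 17 h at 37 C followed. Substrate loading, 2 h room temperature, fluorescence measured.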
# Chain of Peroxisome proliferator-activated receptor delta (Homo sapiens) (Q03181 whole entry, looked up): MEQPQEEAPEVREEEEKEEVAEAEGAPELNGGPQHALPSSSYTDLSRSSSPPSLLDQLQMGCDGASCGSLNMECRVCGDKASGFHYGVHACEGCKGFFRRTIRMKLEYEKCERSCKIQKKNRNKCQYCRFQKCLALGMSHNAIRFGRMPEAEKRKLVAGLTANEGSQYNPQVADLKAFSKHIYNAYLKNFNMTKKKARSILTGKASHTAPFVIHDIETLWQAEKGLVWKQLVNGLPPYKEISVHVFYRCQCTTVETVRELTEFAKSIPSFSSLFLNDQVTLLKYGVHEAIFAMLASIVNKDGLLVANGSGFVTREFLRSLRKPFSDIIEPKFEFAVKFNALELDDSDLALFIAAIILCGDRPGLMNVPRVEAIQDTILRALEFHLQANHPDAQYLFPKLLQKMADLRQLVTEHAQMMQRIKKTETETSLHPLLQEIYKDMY
# Chain of Peroxisome proliferator-activated receptor gamma (Homo sapiens) (P37231 whole entry, looked up): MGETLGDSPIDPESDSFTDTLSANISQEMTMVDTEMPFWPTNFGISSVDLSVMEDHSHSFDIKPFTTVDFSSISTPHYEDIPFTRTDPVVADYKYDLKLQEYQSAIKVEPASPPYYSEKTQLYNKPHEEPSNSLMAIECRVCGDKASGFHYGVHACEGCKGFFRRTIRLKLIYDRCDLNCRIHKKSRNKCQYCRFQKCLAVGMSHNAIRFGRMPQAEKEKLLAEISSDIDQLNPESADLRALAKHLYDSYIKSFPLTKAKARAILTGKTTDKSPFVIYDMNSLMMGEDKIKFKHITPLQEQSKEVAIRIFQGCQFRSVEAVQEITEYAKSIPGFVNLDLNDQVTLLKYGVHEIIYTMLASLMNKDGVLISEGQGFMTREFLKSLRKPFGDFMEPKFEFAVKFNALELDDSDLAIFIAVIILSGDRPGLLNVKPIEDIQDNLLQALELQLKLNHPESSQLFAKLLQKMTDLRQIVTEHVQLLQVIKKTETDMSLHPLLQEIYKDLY
# Chain of Aryl hydrocarbon receptor (Homo sapiens) (P35869 whole entry, looked up): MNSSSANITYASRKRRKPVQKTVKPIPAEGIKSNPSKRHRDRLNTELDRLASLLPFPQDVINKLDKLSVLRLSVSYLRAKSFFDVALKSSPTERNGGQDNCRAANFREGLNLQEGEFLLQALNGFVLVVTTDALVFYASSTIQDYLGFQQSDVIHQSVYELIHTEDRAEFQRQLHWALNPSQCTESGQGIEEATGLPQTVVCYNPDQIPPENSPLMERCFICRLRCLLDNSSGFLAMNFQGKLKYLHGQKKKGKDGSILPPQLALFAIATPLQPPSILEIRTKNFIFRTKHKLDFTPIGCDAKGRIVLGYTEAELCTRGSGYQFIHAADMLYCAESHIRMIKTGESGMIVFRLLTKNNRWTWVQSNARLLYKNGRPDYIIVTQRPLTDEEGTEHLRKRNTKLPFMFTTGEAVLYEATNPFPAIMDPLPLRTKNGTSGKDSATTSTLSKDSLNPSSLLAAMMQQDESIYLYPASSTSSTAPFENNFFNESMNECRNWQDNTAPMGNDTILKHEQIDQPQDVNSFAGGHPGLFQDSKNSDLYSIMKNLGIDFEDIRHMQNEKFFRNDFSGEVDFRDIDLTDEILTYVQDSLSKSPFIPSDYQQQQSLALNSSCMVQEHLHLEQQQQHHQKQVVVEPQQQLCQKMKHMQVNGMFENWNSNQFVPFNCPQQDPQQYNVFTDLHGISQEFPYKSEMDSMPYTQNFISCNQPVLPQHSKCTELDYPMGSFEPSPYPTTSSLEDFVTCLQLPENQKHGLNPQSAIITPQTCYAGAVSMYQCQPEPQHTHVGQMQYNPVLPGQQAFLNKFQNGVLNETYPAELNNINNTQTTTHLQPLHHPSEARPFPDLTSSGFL
# Chain of Bile acid receptor (Homo sapiens) (Q96RI1 whole entry, looked up): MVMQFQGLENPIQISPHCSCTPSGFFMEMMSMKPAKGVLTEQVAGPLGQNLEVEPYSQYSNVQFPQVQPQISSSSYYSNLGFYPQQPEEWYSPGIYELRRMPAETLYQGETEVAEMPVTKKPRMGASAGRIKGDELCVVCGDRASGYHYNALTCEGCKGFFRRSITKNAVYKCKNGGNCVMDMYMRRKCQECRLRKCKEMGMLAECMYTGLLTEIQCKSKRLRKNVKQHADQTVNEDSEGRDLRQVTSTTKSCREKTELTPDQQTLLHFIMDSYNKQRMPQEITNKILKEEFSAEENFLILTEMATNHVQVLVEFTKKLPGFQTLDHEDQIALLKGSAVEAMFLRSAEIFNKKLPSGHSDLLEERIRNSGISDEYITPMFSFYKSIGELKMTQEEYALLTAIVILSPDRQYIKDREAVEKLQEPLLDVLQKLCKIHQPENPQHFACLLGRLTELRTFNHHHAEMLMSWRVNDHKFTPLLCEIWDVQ
# Chain of Vitamin D3 receptor (Homo sapiens) (P11473 whole entry, looked up): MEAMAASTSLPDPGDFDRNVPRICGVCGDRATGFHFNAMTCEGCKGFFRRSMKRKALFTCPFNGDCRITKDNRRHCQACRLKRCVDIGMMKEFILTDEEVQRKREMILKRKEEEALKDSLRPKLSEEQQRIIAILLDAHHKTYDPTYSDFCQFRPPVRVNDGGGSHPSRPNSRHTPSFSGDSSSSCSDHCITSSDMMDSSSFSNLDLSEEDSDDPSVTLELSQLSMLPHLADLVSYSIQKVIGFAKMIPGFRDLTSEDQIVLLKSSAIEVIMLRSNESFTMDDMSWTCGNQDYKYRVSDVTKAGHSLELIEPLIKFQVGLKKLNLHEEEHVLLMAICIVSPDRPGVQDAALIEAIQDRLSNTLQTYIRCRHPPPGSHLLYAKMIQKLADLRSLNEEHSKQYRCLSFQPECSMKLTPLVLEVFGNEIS
smiles,measurement,setting,value
O=C(OCCOCCOCCOC(=O)c1ccccc1)c1ccccc1,Potency,[1],inactive
same,Potency,[2],inactive
same,Potency,[3],inactive
same,Potency,[4],inactive
same,Potency,[5],inactive
same,Potency,[6],inactive
same,Potency,[7],inactive
same,Potency,[8],inactive
same,outcome,[9],inactive
same,outcome,[10],inactive
same,Potency,[11],inactive
same,Potency,[12],inactive
same,Potency,[13],inactive
same,outcome,[14],inactive
same,Potency,[15],inactive
same,outcome,[16],inactive
same,Potency,[17],inactive
same,outcome,[18],inactive
same,outcome,[19],inactive
CCCC1CCOC(C)S1 (stereo unspecified),Potency,[1],inactive
same,Potency,[2],inactive
same,Potency,[3],inactive
same,Potency,[4],inactive
same,Potency,[5],inactive
same,Potency,[6],inactive
same,Potency,[7],inactive
same,Potency,[8],inactive
same,outcome,[9],inactive
same,outcome,[10],inactive
same,Potency,[11],inactive
same,Potency,[13],4.9 µM (active)
same,Potency,[15],inactive
same,Potency,[17],inactive
same,outcome,[18],inactive
same,outcome,[19],inactive
Cc1c(Cl)cccc1[N+](=O)[O-],Potency,[1],inactive
same,Potency,[2],inactive
same,Potency,[3],inactive
same,Potency,[4],inactive
same,Potency,[5],inactive
same,Potency,[6],inactive
same,Potency,[7],inactive
same,Potency,[8],inactive
same,outcome,[9],inactive
same,outcome,[10],inactive
same,Potency,[11],inactive
same,Potency,[12],inactive
same,outcome,[20],inactive
same,outcome,[14],inactive
same,Potency,[15],inactive
same,outcome,[16],inactive
same,outcome,[18],inactive
CC(C)NC(=O)c1ccccc1N,Potency,[1],inactive
same,Potency,[2],inactive
same,Potency,[3],inactive
same,Potency,[4],inactive
same,Potency,[5],inactive
same,Potency,[6],inactive
same,Potency,[7],inactive
same,Potency,[8],inactive
same,outcome,[9],inactive
same,outcome,[10],inactive
same,Potency,[11],inactive
same,Potency,[12],inactive
same,Potency,[13],inactive
same,outcome,[14],inactive
same,Potency,[15],inactive
same,outcome,[16],inactive
same,Potency,[17],inactive
same,outcome,[18],inactive
same,outcome,[19],inactive
CCOC(OCC)OCC,Potency,[1],inactive
same,Potency,[2],inactive
same,Potency,[3],inactive
same,Potency,[4],inactive
same,Potency,[5],inactive
same,Potency,[6],inactive
same,Potency,[7],inactive
same,Potency,[8],inactive
same,outcome,[9],inactive
same,outcome,[10],inactive
same,Potency,[11],inactive
same,Potency,[12],inactive
same,Potency,[13],inactive
same,outcome,[14],inactive
same,Potency,[15],inactive
same,outcome,[16],inactive
same,Potency,[17],inactive
same,outcome,[18],inactive
same,outcome,[19],inactive
N#Cc1ccc(CC(=O)c2cccc(C(F)(F)F)c2)cc1,Potency,[1],inactive
same,Potency,[2],inactive
same,Potency,[3],inactive
same,Potency,[4],inactive
same,Potency,[5],inactive
same,Potency,[6],inactive
same,Potency,[7],inactive
same,Potency,[8],inactive
same,outcome,[9],inactive
same,outcome,[10],inactive
same,Potency,[11],inactive
same,Potency,[12],inactive
same,Potency,[13],inactive
same,outcome,[20],inactive
same,Potency,[15],inactive
same,Potency,[17],inactive
same,outcome,[18],inactive
CCCCCCCCCCCCCCCCCCCl,"activity change, negative = cytotoxicity",[1],0.528% [at 8.47 µM]
same,activation,[2],-0.694% [at 8.47 µM]
same,"viability change, negative = cytotoxic",[3],-5.7% [at 8.47 µM]
same,activation,[4],-5.7% [at 7.08 µM]
same,"ratio activity, negative = inhibition",[5],3.29% [at 5.95 µM]
same,"activity change, negative = cytotoxicity",[6],3.5% [at 5.95 µM]
same,activation,[7],-2.23% [at 8.36 µM]
same,"viability change, negative = cytotoxic",[8],1.36% [at 8.36 µM]
same,"activity change, negative = cytotoxicity",[9],-2.21% [at 5.95 µM]
same,activation,[10],-1.98% [at 5.95 µM]
same,"activity change, negative = cytotoxicity",[11],0.407% [at 5.95 µM]
same,activation,[12],0.183% [at 5.95 µM]
same,"viability change, negative = cytotoxic",[13],-29.3% [at 6.26 µM]
same,"ratio activity, negative = inhibition",[20],-12.3% [at 6.26 µM]
same,"activity change, negative = inhibition",[14],-9.56% [at 5.95 µM]
same,activation,[16],0.479% [at 5.95 µM]
same,"activity change, negative = cytotoxicity",[17],0.201% [at 5.95 µM]
same,activation,[18],1.2% [at 6.01 µM]
same,"activity change, negative = inhibition",[19],1.88% [at 6.95 µM]
